Source: PubChem
Compounds with a hit are over-represented: about 27% of the library has one in this group of screens.
Cav32 inh = human Cav3.2 channel inhibition, primary screen | O95180 | Cav3.2-expressing cells, Fluo-4 calcium fluorescence FDSS; hits give low values | B-score at 10 µM | hit rate 4% among 100,000 | AID 449739;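 active = single-dose well whose peak fluorescence ratio is a statistical outlier from its plate by either plate-standardised score or position-corrected B-score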
CYP2C9 activ = increases human cytochrome P450 2C9 activity | P11712 | activation factor at 5 µM | hit rate 1.4% among 96,000 | recombinant CYP2C9, luciferin-H conversion, luminescence; hits give high values; factor 1 = untreated enzyme, 0 = blocked;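 active = activation factor of 2 or more for CYP2C9 at a 5 µM dose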;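 also: 0 = sulfaphenazole-blocked wells and 1 = vehicle-only wells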
CYP2C19 inhib = inhibitors of human CYP2C19. CYP2C19 Supersomes, luciferin-H EGE luminescence, 30 min. P33261. hit rate 21% among 96,000. inhibition, % at 5 µM;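 active = CYP2C19 inhibition above a set limit at 5 µM in the primary screen, cut at about 50% in these data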;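 also: plate controls were negative control wells for no effect and 2.5 mM tranylcypromine positive control for full effect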
CYP2C9 inh = human CYP2C9 inhibition | P11712 | CYP2C9 Supersomes, luciferin-H conversion, luminescence | inhibition, % at 5 µM | hit rate 20% among 96,000 | AID 777;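 active = blocking of liver enzyme CYP2C9 beyond about 50% at 5 µM, limit read from the data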
CYP2C19 activ = cytochrome P450 2C19 (human) activation; P33261; recombinant CYP2C19, luciferin-H EGE luminescence; hits give high values; 0 = fully inhibited enzyme, 1 = untreated enzyme; activation factor at 5 µM; 96,000 tested, under 10 active;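 active = activation factor of at least 2 at 5 µM in the primary screen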;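 also: 0 = wells with 2.5 mM tranylcypromine and 1 = vehicle-only wells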
* marks the source's active call; other numbers are inactive results; nt = no result shown.

SMILES	Cav32 inh	CYP2C9 activ	CYP2C19 inhib	CYP2C9 inh	CYP2C19 activ
CC(=O)Nc1ccc(S(=O)(=O)N2CCN(C)CC2)cc1	0.21	1.1	6	-12	0.9
COc1ccc(C(C#N)C2(C)OCCO2)cc1OC (configuration not stated)	0.11	0.7	14	27	0.9
CC(=O)c1sc(N)c(C(=O)OC(C)C)c1C	-0.067	0.6	80*	45	0.2
CCCCOc1ccc(-c2nc(=S)[nH][nH]2)cc1	-0.46	0.8	3	16	1
COc1ccc(/C(=N\O)c2ncc(C(F)(F)F)cc2Cl)cc1	-2.9	0.9	79*	14	0.2
C=CCn1c(CCNC(=O)c2ccc(Cl)c(Cl)c2)nnc1SCCOc1ccc(OC)cc1	-4.4	0.4	43	60*	0.6
COc1cccc(-c2nc(CS(=O)CC(=O)NCc3ccccc3)c(C)o2)c1 (configuration not stated)	-0.15	0.4	54*	58*	0.5
CCc1nnc(NC(=O)CSc2nnc(COc3ccccc3)n2-c2ccc(C)cc2)s1	0.82	1	0	4	1
COC(=O)c1cccc(CSc2nnc(C)s2)c1	-0.23	0.9	62*	6	0.4
Cc1cccc(Cn2c(SCC(=O)Nc3ccccc3)nc3c2c(=O)[nH]c(=O)n3C)c1	-1.3	0.5	70*	47	0.3
CCN1/C(=C/c2ccc3ccccc3[n+]2CC)C=Cc2ccccc21	-5.4*	0.7	24	27	0.8
N#CCSc1nnc2ccc3ccccc3n12	0.35	1.5	16	-46	0.8
CC(C)(C(=O)c1ccccc1)/[N+]([O-])=C/c1ccccc1F	0.62	nt	nt	nt	nt
Cc1ccc(/C=C2\CCC3=C2OC(N)=C(C#N)C3c2ccc(C)cc2)cc1 (configuration not stated)	-6.5*	0.4	-1	56*	1
CC(C)C[C@H](N)c1cn([C@@H](CCCCN)C(=O)N2CCNCC2)nn1	0.21	nt	nt	nt	nt
Cc1ccccc1NC(C)C(=O)N/N=C/c1ccccc1OCc1cccc(Br)c1 (configuration not stated)	-6.4*	0.2	48	76*	0.5
N/C(Cc1ccc(Cl)cc1Cl)=N\OC(=O)c1cccs1	-3.5	0.6	54*	44	0.5
COc1cc(-c2nnc(-c3ccc(S(=O)(=O)c4ccccc4)cc3)o2)cc(OC)c1OC	0.94	0.4	61*	61*	0.4
CCOc1ccc(C2=Cc3cc(OC)c(OC)cc3C(=C(Cl)Cl)O2)cc1	0.025	0.8	10	21	0.9
CCCCNc1c2c3c(cccc3n(C)c1=O)C(=O)c1ccccc1-2	-5.2*	nt	nt	nt	nt
O=C(NCc1ccccc1)c1ccc(CS(=O)(=O)c2ccccc2)o1	-0.097	0.6	30	42	0.7
COc1cc(NC(=O)c2ccco2)c(OC)cc1NC(=O)CSc1ncc(-c2ccc(F)cc2)[nH]1	-0.11	1	-4	0	1
O=C(CN1CCN(c2ccccn2)CC1)Nc1ccc(Cl)c(C(F)(F)F)c1	-0.27	0.9	4	5	1
CCN(CCCNC(=O)c1c(C)cc(=O)oc1C)c1cccc(C)c1	-0.27	0.3	92*	72*	0.1
CCCCOC(=O)C(C#N)c1nc2ccccc2nc1N1CCOCC1 (configuration not stated)	-0.047	0.7	52*	35	0.5
SMILES	Cav32 inh	CYP2C9 activ	CYP2C19 inhib	CYP2C9 inh	CYP2C19 activ
NC(=O)CC(O)c1cccc(Cl)c1 (configuration not stated)	nt	1	-1	1	1
COc1cc(Cl)c(S(=O)(=O)NCCN2CCOCC2)cc1Cl	0.9	2*	82*	-99	0.2
CCc1ccc(C(C)NC(=O)/C(C#N)=C\c2cn[nH]c2-c2ccccc2)cc1 (configuration not stated)	-1.6	1	13	0	0.9
COc1ccccc1N(C(=O)c1snc(C(N)=O)c1N)C(C(=O)NCCC(C)C)c1ccco1 (configuration not stated)	-0.3	0.8	12	18	0.9
COc1cc(C(=O)Oc2ccccc2/C=N/NC(=O)c2ccc(C)cc2)cc(OC)c1OC	0.57	0.4	33	59*	0.7
CSc1ccc(S(=O)(=O)N2CCN(Cc3ccc4c(c3)OCO4)CC2)cc1	-3.9	0.6	26	42	0.7
